Only some compounds are listed: those with a hit (about 6.7% of all), similar ones and a draw of the others.
Pf Dd2 inh: P. falciparum Dd2 growth inhibitors, primary screen, SYBR Green fluorescence, single dose replicates. 94,000 compounds, 2.3% hits. activity change, % at 10 µM. AID 1159554, 2015. 72 h; hits give low values; in the data active = activity change below about -80%; inconclusive = no clear call, values can overlap the other calls
C diff HTS: C. difficile growth inhibitors, primary screen, HTS; Clostridium difficile clinical isolate growth, OD600, 24 h; hits give low values; AID 1259249, 2017; 86,000 compounds, 0.25% hits; growth activity, negative = inhibition, % at 16 µg/mL (by protocol);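 active = mean growth activity at or below -80% and every replicate also at or below -80%; inconclusive = mean at or below -80% but some replicate above -80%; inactive = mean growth activity above -80%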
T cruzi growth-1: T. cruzi intracellular proliferation inhibitors, primary screen, cell-based, beta-gal Tulahuen parasites, NIH3T3 host, luminescence. T. cruzi beta-gal in NIH3T3, GalScreen luminescence, 90 h. inhibition, % at 8.34 µM. 77,000 compounds, 5.9% hits. AID 624255, 2012;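 active = mean inhibition above about 93%, with at least 55% of replicates each passing it, limit read from the data, passing the limit was not always enough; inconclusive = only one of those two conditions holds; inactive = neither condition holds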
T cruzi growth-2: T. cruzi intracellular proliferation inhibitors, confirmation, cell-based, NIH3T3 host, beta-gal parasite, luminescence, cherry-pick. shares compounds with T cruzi growth-1. T. cruzi beta-gal in NIH3T3, GalScreen luminescence, 90 h. inhibition, % at 8.35 µM. 5,600 compounds, 72% hits. AID 651739, 2012;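 active = mean replicate inhibition above about 95% and at least 55% of replicates individually reaching it, limit read from the data; inconclusive = only one of the two criteria is met; inactive = neither criterion is met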
T cruzi growth-3: inhibitors of intracellular T. cruzi replication, confirmation, NIH3T3 host cells, beta-gal parasites, cherry-pick, set 2; 5,600 compounds, 21% hits; shares compounds with T cruzi growth-1; inhibition, % at 2.09 µM; T. cruzi beta-gal in NIH3T3, GalScreen luminescence, 90 h; AID 651740, 2012;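 active = mean inhibition above about 95%, with at least 55% of replicates also reaching it, limit read from the data; inconclusive = meets just one of the two conditions; inactive = meets neither condition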
NIH3T3 tox: cytotoxicity in mouse NIH/3T3 fibroblasts, confirmation, cytotoxicity control for T. cruzi proliferation inhibitor project, cell-based, cherry-pick, single point; shares compounds with T cruzi growth-1; NIH/3T3 viability, CellTiter-Glo ATP luminescence, 90 h; cytotoxicity (signal decrease), % at 8.35 µM; 5,600 compounds, 14% hits; AID 651742, 2012;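 active = mean signal decrease across replicates above about 35% based on untreated-well scatter, with enough replicates individually passing, limit read from the data; inconclusive = no rule stated though some were filed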
3T3 cytotox 2: NIH/3T3 fibroblast cytotoxicity, confirmation, cytotoxicity control, cell-based, cherry-pick, single point, set 2; shares compounds with T cruzi growth-1; NIH/3T3 viability, CellTiter-Glo ATP luminescence, 90 h; inhibition, % at 24.9 µM; 5,600 compounds, 56% hits; AID 651744, 2012;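 active = mean loss of cell viability signal at or above a set limit, and enough replicates individually reaching it; inconclusive = meets only the mean limit or only the replicate share; inactive = meets neither condition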
Large screens that a line does not name were inactive (follow-up assays come after a bar, where shown).

Cc1noc(C)c1NC(=O)N(C)C[C@@H]1OCCCC[C@@H](C)Oc2ccc(NC(=O)Nc3ccc(F)cc3)cc2C(=O)N([C@H](C)CO)C[C@H]1C	none
C/C=C/c1cnc2c(c1)C(=O)N([C@H](C)CO)C[C@@H](C)[C@@H](CN(C)Cc1ccc(F)cc1)O2	T cruzi growth-1 119 | T cruzi growth-2 inconclusive | T cruzi growth-3 inactive | NIH3T3 tox inactive | 3T3 cytotox 2 inconclusive
Cc1ccc(-c2ccc3c(c2)O[C@H](CN(C)Cc2ccc(F)cc2)[C@H](C)CN([C@@H](C)CO)S3(=O)=O)cc1	T cruzi growth-1 97 | T cruzi growth-2 106 | T cruzi growth-3 inconclusive | NIH3T3 tox inactive | 3T3 cytotox 2 69
C[C@H]1CN([C@@H](C)CO)C(=O)c2cc(NC(=O)Nc3ccc(F)cc3)ccc2O[C@H]1CN(C)C(=O)Nc1cccc2ccccc12	none (no result: T cruzi growth-1)
COc1ccc2c3c([nH]c2c1)[C@@H](CO)N(Cc1ccccc1F)CC31CN(C)C1	none (no result: T cruzi growth-1)
C[C@H](CO)N1C[C@H](C)[C@@H](CN(C)Cc2cccc(C(=O)O)c2)Oc2ncc(C#C[C@@H](C)O)cc2C1=O	none
Cc1ccccc1S(=O)(=O)N1CC[C@@H]2[C@H]1c1cc(-c3cccc(F)c3)ccc1N(C)[C@H]2CO	none
C[C@H](CO)N1C[C@H](C)[C@@H](CN(C)S(=O)(=O)c2cn(C)cn2)Oc2ccc(NC(=O)Nc3ccc(C(F)(F)F)cc3)cc2C1=O	none (no result: C diff HTS)
CCCC#Cc1ccc([C@H]2[C@H](CO)N3CCCCN(CC4CCOCC4)C[C@@H]23)cc1	Pf Dd2 inh inconclusive, T cruzi growth-1 129 | T cruzi growth-2 inactive | T cruzi growth-3 inactive | NIH3T3 tox inactive | 3T3 cytotox 2 77
CC(C)NC(=O)N(C)C[C@@H]1Oc2cc(-c3ccncc3)ccc2S(=O)(=O)N([C@H](C)CO)C[C@H]1C	T cruzi growth-1 119 | T cruzi growth-2 inconclusive | T cruzi growth-3 inactive | NIH3T3 tox inactive | 3T3 cytotox 2 inactive
CC(C)(O)C#Cc1ccc([C@H]2[C@@H](CO)N3CCCCN(C(=O)c4ccc(F)cc4)C[C@H]23)cc1	T cruzi growth-1 112 | T cruzi growth-2 inactive | T cruzi growth-3 inactive | NIH3T3 tox inactive | 3T3 cytotox 2 inactive
CC(C)CC#Cc1ccc2c(c1)O[C@H](CN(C)C(=O)c1ccccc1F)[C@@H](C)CN([C@@H](C)CO)S2(=O)=O	T cruzi growth-1 103 | T cruzi growth-2 103 | T cruzi growth-3 inconclusive | NIH3T3 tox inactive | 3T3 cytotox 2 105
CO[C@@H](CN(C)S(=O)(=O)c1ccc(F)cc1)[C@@H](C)CN(Cc1ccccc1Cl)[C@H](C)CO	T cruzi growth-1 107 (no result: C diff HTS) | T cruzi growth-2 inactive | T cruzi growth-3 inactive | NIH3T3 tox inactive | 3T3 cytotox 2 inconclusive
C[C@@H]1CN([C@@H](C)CO)S(=O)(=O)c2ccc(C#Cc3ccccc3)cc2O[C@@H]1CN(C)C(=O)c1ccccn1	none
C[C@H]1CN([C@@H](C)CO)S(=O)(=O)c2ccc(-c3cccnc3)cc2O[C@@H]1CN(C)C(=O)c1cccc(F)c1	none
C[C@@H]1CCCCO[C@@H](CN(C)S(=O)(=O)c2ccc(F)cc2)[C@H](C)CN([C@@H](C)CO)C(=O)c2cc(NC(=O)CCCN(C)C)ccc2O1	none
C[C@H](CO)N1C[C@H](C)[C@@H](CN(C)CC2CCCC2)Oc2cc(C3=CCCCC3)ccc2S1(=O)=O	T cruzi growth-1 106 | T cruzi growth-2 97 | T cruzi growth-3 inactive | NIH3T3 tox inactive | 3T3 cytotox 2 103

Screening results: PubChem BioAssay, Broad Institute
